# Assay results published in the supplement of paper PMC12282887.
# ± gives the standard deviation of the averaged measurements.
# Experiments:
# Assay in all cases: promoter activity interaction Z-score (Lux/OD deviation from empty-vector control); higher = stronger promoter induction by the compound
# [1] = tested on: E. coli BW25113 acrABp lux reporter
# Summary of the method: (§1)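 Wild-type E. coli BW25113 and three single-gene deletion strains, each carrying a low-copy luxCDABE promoter reporter, were grown at 37°C in 40 µl LB Lennox per well of a 384-well plate. Every compound was applied at four 1:2 dilutions in biological duplicates, and OD600 and luminescence were read every 30 min for 12 h. Integration covered 0–8 h for wild type and 1–9 h for deletion strains, and wells under 10% of the median growth value were removed. Scores are Z-transformed residuals of growth-normalised luminescence fitted against a control.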
# [2] = tested on: E. coli BW25113 marRABp lux reporter
# Summary of the method: as §1
# [3] = tested on: E. coli BW25113 micFp lux reporter
# Summary of the method: as §1
# [4] = tested on: E. coli BW25113 ompFp lux reporter
# Summary of the method: as §1
# [5] = tested on: E. coli BW25113 robp lux reporter
# Summary of the method: as §1
# [6] = tested on: E. coli BW25113 soxSp lux reporter
# Summary of the method: as §1
# [7] = tested on: E. coli BW25113 tolCp lux reporter
# Summary of the method: as §1
# [8] = 20.7 µg/ml, genetic background: wild type
# [9] = 20.7 µg/ml, genetic background: ΔmarA
# [10] = 20.7 µg/ml, genetic background: Δrob
# [11] = 20.7 µg/ml, genetic background: ΔsoxS
# [12] = 41.4 µg/ml, genetic background: wild type
# [13] = 41.4 µg/ml, genetic background: ΔmarA
# [14] = 41.4 µg/ml, genetic background: Δrob
# [15] = 41.4 µg/ml, genetic background: ΔsoxS
# [16] = 82.8 µg/ml, genetic background: wild type
# [17] = 82.8 µg/ml, genetic background: ΔmarA
# [18] = 82.8 µg/ml, genetic background: Δrob
# [19] = 82.8 µg/ml, genetic background: ΔsoxS
# [20] = 165.6 µg/ml, genetic background: wild type
# [21] = 165.6 µg/ml, genetic background: ΔmarA
# [22] = 165.6 µg/ml, genetic background: Δrob
# [23] = 165.6 µg/ml, genetic background: ΔsoxS
smiles,measurement,setting,value
CN(C)C(=N)NC(=N)N [Metformin],promoter activity interaction Z-score,[1]; [8],-0.326 ± 0.14
same,promoter activity interaction Z-score,[1]; [9],0.815 ± 0.45
same,promoter activity interaction Z-score,[1]; [10],-0.31 ± 0.23
same,promoter activity interaction Z-score,[1]; [11],-0.0221 ± 0.28
same,promoter activity interaction Z-score,[1]; [12],-0.0908 ± 0.043
same,promoter activity interaction Z-score,[1]; [13],0.174 ± 0.41
same,promoter activity interaction Z-score,[1]; [14],0.377 ± 0.017
same,promoter activity interaction Z-score,[1]; [15],-0.0209 ± 0.61
same,promoter activity interaction Z-score,[1]; [16],-0.145 ± 0.14
same,promoter activity interaction Z-score,[1]; [17],0.000785 ± 1.4
same,promoter activity interaction Z-score,[1]; [18],0.271 ± 0.043
same,promoter activity interaction Z-score,[1]; [19],-0.155 ± 0.2
same,promoter activity interaction Z-score,[1]; [20],-0.249 ± 0.13
same,promoter activity interaction Z-score,[1]; [21],0.575 ± 0.81
same,promoter activity interaction Z-score,[1]; [22],0.41 ± 0.17
same,promoter activity interaction Z-score,[1]; [23],0.11 ± 0.051
same,promoter activity interaction Z-score,[2]; [8],-0.244 ± 0.08
same,promoter activity interaction Z-score,[2]; [9],0.0455 ± 0.11
same,promoter activity interaction Z-score,[2]; [10],-0.139 ± 0.14
same,promoter activity interaction Z-score,[2]; [11],-0.145 ± 0.0015
same,promoter activity interaction Z-score,[2]; [12],-0.1 ± 0.072
same,promoter activity interaction Z-score,[2]; [13],-0.132 ± 0.1
same,promoter activity interaction Z-score,[2]; [14],-0.0299 ± 0.073
same,promoter activity interaction Z-score,[2]; [15],-0.0239 ± 0.17
same,promoter activity interaction Z-score,[2]; [16],-0.104 ± 0.063
same,promoter activity interaction Z-score,[2]; [17],-0.195 ± 0.23
same,promoter activity interaction Z-score,[2]; [18],-0.113 ± 0.043
same,promoter activity interaction Z-score,[2]; [19],-0.0656 ± 0.052
same,promoter activity interaction Z-score,[2]; [20],-0.551 ± 0.065
same,promoter activity interaction Z-score,[2]; [21],-0.242 ± 0.025
same,promoter activity interaction Z-score,[2]; [22],-0.0241 ± 0.2
same,promoter activity interaction Z-score,[2]; [23],0.145 ± 0.22
same,promoter activity interaction Z-score,[3]; [8],-0.368 ± 0.019
same,promoter activity interaction Z-score,[3]; [9],-0.0629 ± 0.04
same,promoter activity interaction Z-score,[3]; [10],-0.153 ± 0.082
same,promoter activity interaction Z-score,[3]; [11],-0.139 ± 0.14
same,promoter activity interaction Z-score,[3]; [12],-0.177 ± 0.23
same,promoter activity interaction Z-score,[3]; [13],-0.102 ± 0.12
same,promoter activity interaction Z-score,[3]; [14],-0.0244 ± 0.0094
same,promoter activity interaction Z-score,[3]; [15],-0.233 ± 0.015
same,promoter activity interaction Z-score,[3]; [16],-0.161 ± 0.16
same,promoter activity interaction Z-score,[3]; [17],-0.0653 ± 0.072
same,promoter activity interaction Z-score,[3]; [18],-0.0658 ± 0.068
same,promoter activity interaction Z-score,[3]; [19],-0.0678 ± 0.068
same,promoter activity interaction Z-score,[3]; [20],-0.544 ± 0.37
same,promoter activity interaction Z-score,[3]; [21],-0.151 ± 0.025
same,promoter activity interaction Z-score,[3]; [22],-0.0629 ± 0.08
same,promoter activity interaction Z-score,[3]; [23],-0.000873 ± 0.19
same,promoter activity interaction Z-score,[4]; [8],-0.191 ± 0.037
same,promoter activity interaction Z-score,[4]; [9],0.332 ± 0.047
same,promoter activity interaction Z-score,[4]; [10],-0.324 ± 0.2
same,promoter activity interaction Z-score,[4]; [11],-0.0538 ± 0.13
same,promoter activity interaction Z-score,[4]; [12],-0.037 ± 0.014
same,promoter activity interaction Z-score,[4]; [13],-0.125 ± 0.2
same,promoter activity interaction Z-score,[4]; [14],0.267 ± 0.2
same,promoter activity interaction Z-score,[4]; [15],0.0362 ± 0.37
same,promoter activity interaction Z-score,[4]; [16],0.036 ± 0.056
same,promoter activity interaction Z-score,[4]; [17],0.0389 ± 0.14
same,promoter activity interaction Z-score,[4]; [18],0.322 ± 0.37
same,promoter activity interaction Z-score,[4]; [19],0.0576 ± 0.088
same,promoter activity interaction Z-score,[4]; [20],-0.153 ± 0.11
same,promoter activity interaction Z-score,[4]; [21],0.766 ± 0.041
same,promoter activity interaction Z-score,[4]; [22],0.44 ± 0.62
same,promoter activity interaction Z-score,[4]; [23],0.813 ± 0.41
same,promoter activity interaction Z-score,[5]; [8],0.282 ± 0.18
same,promoter activity interaction Z-score,[5]; [9],0.497 ± 0.0053
same,promoter activity interaction Z-score,[5]; [10],-0.187 ± 0.91
same,promoter activity interaction Z-score,[5]; [11],0.397 ± 1.1
same,promoter activity interaction Z-score,[5]; [12],-0.109 ± 0.24
same,promoter activity interaction Z-score,[5]; [13],0.171 ± 0.31
same,promoter activity interaction Z-score,[5]; [14],0.416 ± 0.36
same,promoter activity interaction Z-score,[5]; [15],0.638 ± 1.1
same,promoter activity interaction Z-score,[5]; [16],0.336 ± 0.065
same,promoter activity interaction Z-score,[5]; [17],0.0784 ± 0.21
same,promoter activity interaction Z-score,[5]; [18],0.39 ± 0.41
same,promoter activity interaction Z-score,[5]; [19],0.405 ± 0.19
same,promoter activity interaction Z-score,[5]; [20],-0.305 ± 0.39
same,promoter activity interaction Z-score,[5]; [21],0.28 ± 0.035
same,promoter activity interaction Z-score,[5]; [22],0.519 ± 0.11
same,promoter activity interaction Z-score,[5]; [23],0.649 ± 0.18
same,promoter activity interaction Z-score,[6]; [8],-0.232 ± 0.14
same,promoter activity interaction Z-score,[6]; [9],0.132 ± 0.02
same,promoter activity interaction Z-score,[6]; [10],-0.07 ± 0.0035
same,promoter activity interaction Z-score,[6]; [11],0.26 ± 0.056
same,promoter activity interaction Z-score,[6]; [12],-0.046 ± 0.095
same,promoter activity interaction Z-score,[6]; [13],0.0673 ± 0.055
same,promoter activity interaction Z-score,[6]; [14],0.0305 ± 0.041
same,promoter activity interaction Z-score,[6]; [15],0.0287 ± 0.19
same,promoter activity interaction Z-score,[6]; [16],0.0138 ± 0.19
same,promoter activity interaction Z-score,[6]; [17],-0.0135 ± 0.017
same,promoter activity interaction Z-score,[6]; [18],0.0262 ± 0.22
same,promoter activity interaction Z-score,[6]; [19],-0.0818 ± 0.083
same,promoter activity interaction Z-score,[6]; [20],-0.199 ± 0.039
same,promoter activity interaction Z-score,[6]; [21],-0.0313 ± 0.093
same,promoter activity interaction Z-score,[6]; [22],-0.191 ± 0.24
same,promoter activity interaction Z-score,[6]; [23],0.0168 ± 0.089
same,promoter activity interaction Z-score,[7]; [8],-0.594 ± 0.2
same,promoter activity interaction Z-score,[7]; [9],1.15 ± 1.7
same,promoter activity interaction Z-score,[7]; [10],-0.505 ± 0.25
same,promoter activity interaction Z-score,[7]; [11],-0.306 ± 0.74
same,promoter activity interaction Z-score,[7]; [12],-0.0152 ± 1.1
same,promoter activity interaction Z-score,[7]; [13],-0.186 ± 1
same,promoter activity interaction Z-score,[7]; [14],0.0225 ± 0.69
same,promoter activity interaction Z-score,[7]; [15],-0.32 ± 0.57
same,promoter activity interaction Z-score,[7]; [16],0.0793 ± 0.27
same,promoter activity interaction Z-score,[7]; [17],0.276 ± 0.67
same,promoter activity interaction Z-score,[7]; [18],-0.546 ± 0.36
same,promoter activity interaction Z-score,[7]; [19],0.0771 ± 1.1
same,promoter activity interaction Z-score,[7]; [20],-0.144 ± 0.74
same,promoter activity interaction Z-score,[7]; [21],0.284 ± 1.1
same,promoter activity interaction Z-score,[7]; [22],-0.698 ± 0.026
same,promoter activity interaction Z-score,[7]; [23],0.3 ± 0.58
